GPR151 ag: human GPR151 activation; Q8TDV0; PathHunter beta-arrestin GPR151 cells, luminescence; activation, % at 11.2 µM; 650,000 compounds, 1% hits; in the data active = activation above about 4.9%;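 note: 0% = median of compound wells and 100% = cells with positive control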
TEAD-YAP block: TEAD-YAP interaction inhibition; HEK-TIYL cells, TEAD-Gal4/YAP UAS-luciferase luminescence; inhibition, % at 9.12 µM; 640,000 compounds, 1.4% hits; AID 1259422; in the data active = inhibition above about 32%;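 note: 0% = median of test compound wells and 100% = reference inhibitor wells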
MITF primary: blocks human microphthalmia-associated transcription factor; AlphaScreen MITF homodimerization, bead proximity signal; inhibition, % at 2.6 µM; 650,000 compounds, 0.91% hits; AID 1259374; in the data active = inhibition above about 50%;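 note: 0% = vehicle wells with protein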
FBW7 act: human FBW7 E3 ligase activation, primary screen. AlphaScreen FBW7–phospho-cyclin E peptide binding, activator screen. Q969H0. 650,000 compounds, 0.13% hits. normalized activity (activation), % at 26.1 µM; in the data active = normalized activity above about 1.9%;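 note: purified mutant Fbw7 with reduced substrate affinity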
GPR151 confirm: confirmation of human GPR151 activators. shares compounds with GPR151 ag. GPR151 PathHunter beta-arrestin cells, luminescence, 90 min; % of EA-reagent control over plate median. activation, % at 11.2 µM. 6,700 tested, under 10 active;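 active = mean percent activation across replicates above the confirmation screen cutoff of 4.91%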
GPR119 counter: GPR119 activation, counter-screen for GPR151 activators; shares compounds with GPR151 ag; GPR119 PathHunter beta-arrestin cells, luminescence, 90 min; 0 = compound-well median, 100 = enzyme-acceptor control; activation, % at 11.2 µM; 6,700 compounds, 0.3% hits;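 active = mean percent activation in the counterscreen above 29.09%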;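 note: counterscreen on off-target GPR119 to flag nonselective hits from the GPR151 activator screen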
An asterisk follows results filed as active; x = not tested or not shown; ! = not active in a repeat. Only some compounds are listed: those with a hit (about 3.5% of all), similar ones and a draw of the others.

SMILES	GPR151 ag	TEAD-YAP block	MITF primary	FBW7 act	GPR151 confirm	GPR119 counter
CCOC(=O)c1ccc(NC(=O)c2cccc(OCC)c2)cc1	-2	-18	-5	0	x	x
CCOC(=O)C(C#N)C(=O)c1ccc(F)c(F)c1 (stereo not drawn)	-1	0	-5	0	x	x
Cc1cccc(NC(=O)C(=O)NC2CCCCC2)c1	5.5*	-27	0	0	-3	-21
O=[N+]([O-])c1cc(CNCc2ccccc2)ccc1N1CCCCC1	5.6*	-45	44	0	1	6
COC(=O)c1c(OCc2ccncc2)cc(=O)n2c1CCN(C(=O)c1ccccc1C)CC2	5.1*	-17	-19	0	1	-2
CCCNc1cc(C)nc(-c2ccc(C(=O)N3CCN(C)CC3)cc2)n1	-2	-43	-6	0	x	x
CC(C)(C)N(Cc1ccccc1)C(=O)CN1C(=O)C(=O)N(C2CCCC2)C1=O	-1	3	1	0	x	x
COc1cc(CN2CCN(Cc3cccc(C)c3)CC2)cc(OC)c1OC	0	-4	42	-1	x	x
Nc1ccc(Oc2ccc(Cl)c3ccccc23)c(Cl)c1	11*	2	4	0	0	7
O=C(NCC1CCCN(Cc2cccn2-c2cccnc2)C1)c1n[nH]c2ccccc12 (stereo not drawn)	-2	-7	-2	0	x	x
Cc1cc(C)nc(N2CC(=O)N(C)C2=N)n1	5.5*	-1	-8	0	0	4
FC(F)(F)c1cccc(CNc2nc(Nc3cnccn3)nc3c2ncn3-c2ccccc2)c1	-1	6	-5	0	x	x
COc1ccc(CCNc2nc(Nc3ccc(N4CCOCC4)cc3)nc3cc(OC)c(OC)cc23)cc1	0	-1	29	0	x	x
CCOc1ccccc1CNCCNC(=O)c1nonc1N	6.3*	7	7	0	0	-6
Cc1ccc(NC(=O)Nc2nnc(N3CCCCC3)s2)c(Cl)c1	5.3*	5	-3	0	0	-9
CC12CCC(C(=O)Nc3ccccc3C(F)(F)F)(C(=O)C1=O)C2(C)C (stereo not drawn)	6.1*	0	-19	0	0	4
CCC(C)(C)n1nnnc1CN1CCC(c2nc3ccc(C)cc3[nH]2)CC1	-1	-6	37	0	x	x
COc1ccc(C2=NN(C(C)=O)c3nc4c(c(=O)n(C)c(=O)n4C)n3C2)cc1	1	10	2	0	x	x
COc1cccc(CN2CCOCC2)c1	0	7	-2	0	x	x
CCCN1Cc2cccc(C(=O)O)c2C1=O	1	2	17	1	x	x
CCOC(=O)C1CCCN(c2ccc(NC(=O)c3snc4c(=O)[nH]cnc34)cc2)C1 (stereo not drawn)	7.4*	-7	1	0	1	10
COc1ccc(C(=O)NC(=S)N2CCOCC2)cc1	6.1*	10	0	0	-1	6
Nc1ccn([C@@H]2O[C@H](CO)[C@@H](O)C2(F)F)c(=O)n1	8.7*!	-29	-2	0	0	1
COc1cccc(C=Nc2ccccc2F)c1O	0	16	-1	0	x	x
Cc1ccccc1-c1nnc(SCC(=O)N2CCN(c3ccccc3)CC2)o1	6.5*	12	5	0	1	6
SMILES	GPR151 ag	TEAD-YAP block	MITF primary	FBW7 act	GPR151 confirm	GPR119 counter
c1ccc(CNc2nc(NC3CCN(Cc4ccccc4)CC3)nc3c2ncn3C2CCCCC2)cc1	-1	-9	27	0	x	x
C/C(CC(=O)Nc1cc([N+](=O)[O-])ccc1C)=N\NC(=O)C(=O)NCCO	8.3*	-8	-4	0	0	9
Cc1cc2cc(C#N)c(NCCCNC(=O)C3CC3)nc2cc1C	0	-10	5	0	x	x
COC(=O)c1ccc(C(=O)OC)c(NC(=O)COc2ccccc2)c1	-2	2	7	0	x	x
O=C(N/N=C\c1cccc(Cl)c1)c1n[nH]c2c1CCCC2	1	25	16	0	x	x
CC(C)(C)C(=O)NCCCc1nc2ccccc2[nH]1	3	5	-9	0	x	x
CCOC(=O)C1=C(C)Nc2nc(SCc3cccnc3)nn2C1c1ccc(OC)cc1 (stereo not drawn)	8.0*	-3	9	0	0	7
COc1ccc(C2=CC(=O)Nc3ccccc3S2)cc1	-1	-46	10	1	x	x
CCCS(=O)(=O)N1CCN=C1SCc1cccc([N+](=O)[O-])c1	5.3*	-14	8	0	0	-2
Cc1cccc(/C=N\NC(=O)c2ccccc2Cl)c1O	1	-61	-2	0	x	x
CN(CC1CCCO1)C1CCN(C(=S)Nc2cccc(Cl)c2)CC1 (stereo not drawn)	0	-6	0	0	x	x
CC(=O)NC(Cc1ccc(F)cc1)C(=O)NC1CCN(C(=O)NC2CCCCC2)CC1 (stereo not drawn)	0	-2	17	0	x	x
COc1cc(C)ccc1OCc1cc(C(=O)N2CCCCCC2)no1	0	-10	3	0	x	x
O=C(Nc1ccc2c(c1)OCO2)c1csc(N2CCN(Cc3ccc4c(c3)OCO4)CC2)n1	6.4*	4	0	0	1	6
O=C(CN1C(=O)CCc2ccccc21)NCCC1=CCCCC1	2	2	-1	0	x	x
COc1ccc(NC(=O)CSc2nc3ccccc3c(=O)n2CCCC(=O)NCc2ccccc2)c(OC)c1	7.5*	0	3	0	-1	-23
CCCCOc1ccc(/C=c2\sc3nc(-c4ccc(Cl)cc4)nn3c2=O)cc1	1	0	-4	0	x	x
O=C(CCCC(=O)OCC(=O)c1ccc(Cl)c([N+](=O)[O-])c1)Nc1ccccc1Cl	5.1*	3	-1	0	0	6
O=S(=O)(c1ccc(Cl)cc1)N(CCCN1CCOCC1)Cc1cccs1	5.8*	-16	48	0	0	6
CN(C)c1ccc(C(=S)N2CCOCC2)cc1	9.7*	0	-3	0	0	-7
Cc1ccc(-c2nnc3ccc(SCC(=O)Nc4ccc5c(c4)OCCO5)nn23)cc1	-1	-10	6	0	x	x
O=C(NNC(=O)c1cc2ccccc2cc1O)Nc1cccc([N+](=O)[O-])c1	-2	-7	-5	0	x	x
O=C(NCCN1CCOCC1)c1cccc(C(=O)NCCN2CCOCC2)c1	0	2	-7	0	x	x
CCOc1ccc(NC(=O)CSc2nc3ccc(N4CCCCC4)cc3c(=O)n2Cc2ccccc2)cc1	7.7*	9	-1	0	0	8
CCC(C)(NC(C)=O)C(=O)NC1CCCC1 (stereo not drawn)	0	1	0	0	x	x

Screens from PubChem BioAssay.
